Source: PubChem BioAssay (NCI)
Compounds without any hit were thinned out: in the full panel of roughly 79,000, 15% have a hit. Active and inactive are the calls of the source. Rule as the data show it: active = growth inhibition above about 70%; inactive = the rest.

Experiments:
[1] = NCI Yeast Anticancer Drug Screen. Data for the rad52 strain (AID 147);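 also: 0% = growth of vehicle-treated control cultures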; conditions: S. cerevisiae rad52 mutant growth inhibition, hits give high values
Method in brief: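 Measured: yeast growth inhibition. System: strain with a defined DNA damage repair alteration. Reference: vehicle-treated control cultures.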

[2] = NCI Yeast Anticancer Drug Screen. Data for the wt1 strain (AID 149);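 also: 0% = growth of vehicle-treated wt1 cultures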; conditions: S. cerevisiae wt1 strain (SPY 50644) growth inhibition, hits give high values
Method in brief: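 Readout: yeast growth inhibition, normalised to vehicle controls, in the wt1 strain exposed to test compounds.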

[3] = NCI Yeast Anticancer Drug Screen. Data for the rad50EPP+ strain (AID 151);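 also: 0% = growth of vehicle-treated control cultures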; conditions: S. cerevisiae rad50 mutant strain, hits give high values
Method in brief: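 One strain with a rad50 alteration (rad50EPP+) was compound-treated, its growth then compared to that of vehicle controls.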

[4] = NCI Yeast Anticancer Drug Screen. Data for the mgt1 strain (AID 153); conditions: S. cerevisiae mgt1 mutant growth inhibition, hits give high values
Method in brief: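 After exposure of the mgt1 yeast mutant to compound, growth was measured and reported as inhibition compared with vehicle controls.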

[5] = NCI Yeast Anticancer Drug Screen. Data for the rad50 strain (AID 155);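 also: 0% = growth of vehicle-only cultures of the same strain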; conditions: S. cerevisiae rad50 strain growth inhibition, hits give high values
Method in brief: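 Compounds were tested on a yeast strain with an engineered DNA damage repair alteration; the reported value is growth inhibition normalised to vehicle treatment.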

[6] = NCI Yeast Anticancer Drug Screen. Data for the rad14 strain (AID 159);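 also: 0% = growth of vehicle-treated control cultures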; conditions: S. cerevisiae rad14 strain growth inhibition, hits give high values
Method in brief: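 Compound-treated yeast with a defined DNA-repair lesion; growth inhibition normalised to vehicle-treated cultures.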

[7] = NCI Yeast Anticancer Drug Screen. Data for the sgs1 mgt1 strain (AID 161);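 also: 0% = growth of cultures given vehicle only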; conditions: S. cerevisiae sgs1 mgt1 strain, hits give high values
Method in brief: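 Read-out: growth inhibition vs vehicle controls. Cells: mutant yeast strain deficient in DNA damage repair.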

[8] = NCI Yeast Anticancer Drug Screen. Data for the CLN2oe strain (AID 163);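 also: 0% = growth of vehicle-only control cultures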; conditions: S. cerevisiae CLN2oe strain, hits give high values
Method in brief: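 Here, growth inhibition in a cell-cycle-altered yeast strain after compound exposure was quantified against vehicle control growth.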

[9] = NCI Yeast Anticancer Drug Screen. Data for the cln2 rad14 strain (AID 165);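 also: 0% = growth equal to vehicle treated cultures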; conditions: S. cerevisiae cln2 rad14 strain, hits give high values
Method in brief: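 Growth of compound-exposed yeast (cln2 rad14 genotype) measured and expressed as inhibition relative to vehicle.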

[10] = NCI Yeast Anticancer Drug Screen. Data for the bub3 strain (AID 167); conditions: S. cerevisiae bub3 mutant strain, hits give high values
Method in brief: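 Growth of a checkpoint-deficient yeast mutant is measured after compound exposure. Values represent inhibition relative to vehicle.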

[11] = NCI Yeast Anticancer Drug Screen. Data for the wt2 strain (AID 169);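 also: 0% = growth of vehicle-treated yeast cultures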; conditions: S. cerevisiae wt2 strain growth inhibition, hits give high values
Method in brief: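 Genetically defined yeast strains from a DNA-repair/cell-cycle panel were used. Compound-exposed yeast growth was measured, and the inhibition was calculated relative to vehicle treatment.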

[12] = NCI Yeast Anticancer Drug Screen. Data for the mlh1 strain (AID 171);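 also: 0% = growth of vehicle-treated control cultures of the same strain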; conditions: S. cerevisiae mlh1 strain growth inhibition, hits give high values
Method in brief: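 Here the genetically defined yeast mutant is grown with each compound, and the extent to which its growth falls below that of vehicle-exposed cells is reported.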

[13] = NCI Yeast Anticancer Drug Screen. Data for the sgs1 strain (AID 173);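 also: 0% = growth of vehicle-only control cultures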; conditions: S. cerevisiae sgs1 mutant, hits give high values
Method in brief: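 Relative growth inhibition, referenced to vehicle, was determined in a yeast strain with a defined alteration affecting DNA damage repair or cell cycle control after compound exposure.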

[14] = NCI Yeast Anticancer Drug Screen. Data for the mlh1 rad18 strain (AID 175); conditions: S. cerevisiae mlh1 rad18 strain growth inhibition, hits give high values
Method in brief: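 In this whole-cell yeast screen, a strain with altered DNA damage repair is challenged with compound, and its growth is measured against matched vehicle-treated controls.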

[15] = NCI Yeast Anticancer Drug Screen. Data for the rad18 strain (AID 177); conditions: S. cerevisiae rad18 mutant growth inhibition, hits give high values
Method in brief: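 Screen uses a yeast strain with a defined lesion in DNA damage repair; compound effect is read as loss of growth compared to untreated vehicle cultures.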

[16] = NCI Yeast Anticancer Drug Screen. Data for the mec2-1 strain (AID 157); conditions: S. cerevisiae mec2-1 strain, hits give high values
Method in brief: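 Test agents were screened against the mec2-1 yeast strain, with defined DNA repair or cell cycle alteration. Growth was scored as inhibition against vehicle-only controls.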

[17] = at 5.0 µM (retest, dose inferred, filed as 0.5)
[18] = at 50.0 µM (retest, dose inferred, filed as 5.0)

Measured: growth inhibition

O=Cc1ccccc1C=O
active: [1]; at 100.0 µM 73% | [2]; at 100.0 µM 90% | [4]; at 100.0 µM 91% | [5]; at 100.0 µM 89% | [6]; at 100.0 µM 86% | [8]; at 100.0 µM 85% | [9]; [18] 74% | [10]; [18] 76% | [10]; at 100.0 µM 81% | [11]; at 100.0 µM 86% | [12]; at 100.0 µM 84% | [13]; at 100.0 µM 72% | [14]; at 50.0 µM 82% | [15]; at 100.0 µM 88%
inactive: [1]; at 1.2 µM -13% | [1]; at 3.7 µM -11% | [1]; at 11.0 µM -7% | [1]; at 33.0 µM 4% | [2]; at 1.2 µM -35% | [2]; at 3.7 µM -31% | [2]; at 11.0 µM -17% | [2]; at 33.0 µM 0% | [3]; at 1.2 µM -8% | [3]; at 3.7 µM -13% | [3]; at 11.0 µM -2% | [3]; at 33.0 µM 6% | [3]; at 100.0 µM 34% | [4]; at 1.2 µM 4% | [4]; at 3.7 µM 9% | [4]; at 11.0 µM 20% | [4]; at 33.0 µM 36% | [5]; at 1.2 µM 14% | [5]; at 3.7 µM 12% | [5]; [17] -6% | [5]; at 11.0 µM 19% | [5]; at 33.0 µM 28% | [5]; [18] 16% | [5]; at 50.0 µM 44.6% | [6]; at 1.2 µM -17% | [6]; at 3.7 µM -12% | [6]; at 11.0 µM -8% | [6]; at 33.0 µM 23% | [7]; [17] -3% | [7]; [18] 43% | [7]; at 50.0 µM 40.3% | [8]; at 1.2 µM 4% | [8]; at 3.7 µM 7% | [8]; at 11.0 µM 3% | [8]; at 33.0 µM 22% | [9]; [17] 5% | [9]; at 50.0 µM 13.6% | [10]; at 1.2 µM 6% | [10]; at 3.7 µM 17% | [10]; [17] -32% | [10]; at 11.0 µM 14% | [10]; at 33.0 µM 23% | [10]; at 50.0 µM 24.4% | [11]; at 1.2 µM -20% | [11]; at 3.7 µM -26% | [11]; at 11.0 µM -15% | [11]; at 33.0 µM -35% | [12]; at 1.2 µM -6% | [12]; at 3.7 µM -5% | [12]; at 11.0 µM 1% | [12]; at 33.0 µM 36% | [13]; at 1.2 µM -19% | [13]; at 3.7 µM -25% | [13]; at 11.0 µM -15% | [13]; at 33.0 µM 2% | [14]; [17] -23% | [14]; [18] 48% | [15]; at 1.2 µM -4% | [15]; at 3.7 µM -5% | [15]; at 11.0 µM 0% | [15]; at 33.0 µM 26%

Cc1ccc(NC(=O)CCC(=O)C(C)C(=O)c2ccccc2)c(C)c1 (stereo not given)
inactive: [1]; at 1.2 µM 1% | [1]; at 3.7 µM 1% | [1]; at 11.0 µM 3% | [1]; at 33.0 µM 1% | [1]; at 100.0 µM -1% | [2]; at 1.2 µM -1% | [2]; at 3.7 µM -1% | [2]; at 11.0 µM -1% | [2]; at 33.0 µM -1% | [2]; at 100.0 µM -3% | [3]; at 1.2 µM -2% | [3]; at 3.7 µM 0% | [3]; at 11.0 µM 1% | [3]; at 33.0 µM 0% | [3]; at 100.0 µM 5% | [5]; at 1.2 µM 1% | [5]; at 3.7 µM -6% | [5]; at 11.0 µM 3% | [5]; at 33.0 µM 3% | [5]; at 50.0 µM -41.7% | [5]; at 100.0 µM -1% | [16]; at 1.2 µM -3% | [16]; at 3.7 µM -5% | [16]; [17] 12% | [16]; at 11.0 µM 1% | [16]; at 33.0 µM -2% | [16]; [18] 39% | [16]; at 50.0 µM -1.6%
active: [5]; [17] 91% | [5]; [18] 92%
